Test results from the supplement of paper PMC6555819.

Experiments:
Assay in all cases: PBM binding z-score (relative to random genomic background probes); higher = stronger binding; sequences stand for … in GC…GCGATTGACAGCGTAGAATGAAGG
[1] = tested on: RARb homodimer (NR concentration 270 nM)
Procedure, shortened: (§1)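 Each nuclear receptor dimer, without ligand, was incubated for 1 h on custom Agilent 4×180K protein-binding microarrays. Binding was detected with antibodies against each partner (one per run), and scanned fluorescence was regression-normalized. The binding z-scores are referenced to random human genomic background probes.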

[2] = tested on: RARg:RXRa (NR concentration 270 nM, RXRa partner concentration 90 nM)
Procedure, shortened: as §1

[3] = tested on: RARg homodimer (NR concentration 270 nM)
Procedure, shortened: as §1

[4] = tested on: RXRa DBDmut IVT, anti-RXR (DBD mutation: RXRa K156A/R161A, NR concentration 90 nM)
Procedure, shortened: as §1

[5] = tested on: RXRa homodimer (NR concentration 180 nM)
Procedure, shortened: as §1

[6] = tested on: THRa:RXRa (NR concentration 90 nM, RXRa partner concentration 90 nM)
Procedure, shortened: as §1

[7] = tested on: THRa homodimer (NR concentration 90 nM)
Procedure, shortened: as §1

[8] = tested on: VDR homodimer (NR concentration 270 nM)
Procedure, shortened: as §1

Row | Sequence | PBM binding z-score [1] | PBM binding z-score [2] | PBM binding z-score [3] | PBM binding z-score [4] | PBM binding z-score [5] | PBM binding z-score [6] | PBM binding z-score [7] | PBM binding z-score [8]
1 | AGAATGAGGTTATTAGGATCAGGGAATTGCGGTC | 1.24 | 1.4 | 0.986 | 2.16 | 1.9 | 2.35 | 1.11 | 1.87
2 | TCTACAGGGTCAAAGGCCAGAGTACGAATGTCGA | 3.2 | 5.47 | 5 | 3.16 | 6.72 | 3.48 | 0.454 | 2.55
3 | GCTATTAGTTGAAAGGGCATCCGAATGATTCTCG | 1.52 | 1.04 | 0.981 | 1.01 | 1.15 | 0.356 | -0.145 | 0.425
4 | TGAATGAGATTAAAGATCAGGGAACGTGGCGTCG | -0.824 | -0.0861 | 0.247 | -1.09 | 0.253 | -0.316 | -0.698 | -0.27
5 | TTTTGTAGATCAATAGAGGTTAAGAAAGTGCGCT | 1.27 | 0.945 | 0.869 | -0.0202 | 1.52 | 2.28 | -0.0563 | 0.777
6 | TCGAGTAGGTTACCAATGGGGCATTGAGCTTTCT | 0.567 | 1.1 | 0.221 | 0.408 | 0.672 | 0.145 | -0.895 | -0.64
7 | TCATATAGGTAAAGATGAAAGTCGAACGATATGA | -0.846 | 0.547 | 0.586 | 0.337 | 0.56 | -0.225 | -1.11 | -0.391
8 | GCTTCTAGGTCAACTGATGGTCAGCTAAAGCTCG | 3.97 | 5.38 | 5.89 | 1.54 | 3.56 | 3.5 | 1.79 | 0.255
9 | ATATGTAGGTTAAGGGTCGTTCAGGTTGGTTCGC | 2.6 | 2.82 | 1.63 | 1.64 | 3.9 | 2.48 | 1.75 | 2.58
10 | CGTCCAAGTTCATAGGAGGTCAGTGAAGACAGAT | 4.1 | 4.63 | 5.14 | 4.98 | 3.69 | 4.73 | 1.52 | 6.53
11 | TCATATAGGTAGAGGTGAAAGTCGAACGATATGA | 1.04 | 1.18 | 1.11 | 0.392 | 1.77 | 1.41 | -0.0362 | 0.0889
12 | CGTCAAAGTTCAACTAACGTAACGTAAAGCACGC | 4.09 | 5.71 | 6.79 | 4.56 | 4.65 | 1.97 | 0.0138 | 3.38
13 | CGTCCAAGGTCAAGGTCAGCGAAAGAGACTCGAA | 5.23 | 6.94 | 7.94 | 3.44 | 6.74 | 4.14 | 3.58 | 3.19
14 | TATACAGGGACAAAGGCCAGAGTACGAATGTCGA | 1.4 | 1.29 | 1.58 | -0.217 | 0.385 | 0.949 | -0.0231 | 0.738
15 | TCTAGTTGCTCAAAGGTCACACACTCGAAATGCG | 5.02 | 5.93 | 5.78 | 1.88 | 6.66 | 3.76 | 1.89 | 2.12
16 | CCAACTAGGTCAAGGTCAAAGTCGGTTTGTGCCA | 5.31 | 6.08 | 6.54 | 3.17 | 5.72 | 4.33 | 4.25 | 4.39
17 | TCTTGTAGATCAAAGGTTGAGAAAGCCGAAGCCT | 0.0942 | 0.326 | -0.192 | 0.518 | 1.08 | 0.142 | -0.747 | -0.223
18 | TCTGCTAGGTCAACGATGGTCAGCTAATCTGCTA | 3.36 | 4.01 | 4.95 | 1.24 | 2.42 | 3.15 | 0.461 | -0.403
19 | CTCGAACGGTCGGTTGAGGTGAGTATACGGATAA | 0.411 | 0.215 | 0.464 | -0.356 | -0.11 | 3.27 | 0.822 | -0.341
20 | GTACCAAGGTTAATAGGTCGTTGATGAGTAGGCG | 2.14 | 3.29 | 2.07 | 0.518 | 2.5 | 1.68 | 0.196 | 0.941
21 | TAGCCTAGGTCATGCAGGGGCCAGTATAGAAAGC | 3.35 | 6.15 | 4.48 | 0.31 | 3.12 | 3.29 | 0.474 | 0.435
22 | TGGATGAGGTTATAAGATCAGGGAACGTTGCAAA | 0.465 | 1.53 | 1.24 | 0.341 | 1.97 | 1.91 | 0.397 | 0.65
23 | AATAGAGGGTCATCGTAGGCCAGAGTACGCACAG | 3.48 | 5.35 | 5.12 | 2.46 | 5.77 | 4.26 | 0.0486 | 2.55
24 | TGTCAAAGTTCAAAGTTAACGTAAGTATCCACAC | 3.88 | 5.8 | 5.72 | 4.53 | 5.86 | 2.62 | 0.00571 | 4.02
25 | TCTTGTAGATTAGCAGGTTAAGAAAGCTGGCCAA | 0.292 | -0.0657 | -0.174 | 0.682 | 0.386 | 0.458 | -0.511 | -0.173
26 | CAGACTGGGGCAGAAAGGTTACCATACCATCCGG | 2.4 | 2.09 | 1.85 | -0.43 | 1.98 | 1.29 | -0.421 | 0.0589
27 | CAAACTAGGTCATGAAAGGTCAAAGTCGAATGAC | 5.55 | 7.46 | 7.78 | 2.45 | 7.87 | 5.19 | 2.21 | 4.05
28 | TAGCCTGGGTCATGCGGGCCAGTATAGTGTCGGC | 2.5 | 3.64 | 3.37 | -0.265 | 3.11 | 2.46 | -0.102 | 0.606
29 | TGAATGAGTTTATAAGATCAGGGAACGTTGCAAA | -0.48 | 0.181 | 0.344 | 3 | 0.0895 | 0.0488 | -0.207 | 2.37
